The source of these data is PubChem BioAssay AID598 (SRMLSC, 2007).

Hit rate of the full screen: of about 85,000 compounds, about 5,100 (6%) were called active. The entries come from a sample that favours actives as a whole. Unmarked numbers belong to inactive results.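 The calls were made as follows: active = viability at or below 40%; inactive = viability above 40%.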

The experiment in a line: H69AR cell viability reduction – human, 86K library, primary screen (AID 598).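 Also: multidrug resistant small cell line overexpressing MRP-1 efflux transporter; 100% = mean luminescence of untreated control wells.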 The conditions noted are these: H69AR lung tumor viability, ATP luminescence, 72 h; at 10 µM; active compounds read low.
For `CCC1(CC)Cc2ccccc2-c2nc3ccccc3c(=O)n21`, the viability (in general, a read-out of living cells in per cent, often relative to untreated cells) was 88.7%. With `COc1ccc(-n2c(C)csc2=S)cc1` the figure was 86.6%; with `CCOC(=O)c1cnc(SC)nc1Sc1ccc(Cl)cc1Cl`, 85.4%; with `CCOC(=O)Cc1csc(NC(=O)CSc2nnc(-c3cccnc3)n2Cc2ccco2)n1`, 100%. To `CC1(C)C2CCC13CS(=O)(=O)NC3C2` (stereo not drawn) belongs 91.1%. With `CCCc1nc2ccccc2c(=O)n1/N=C/c1ccc(O)c(O)c1` the figure was 15.8% (active); with `CC1(C)CC(=O)C=C(N2CCCC2)C1`, 95.2%. As to `Cc1c(NC(=O)c2coc(=O)c(Br)c2)c(=O)n(-c2ccccc2)n1C`, the viability is 2.66% (active). `CCCC1(C(=O)OCC)NC(c2ccc(N(C)C)cc2)C2C(=O)N(c3ccc4c(c3)OCCO4)C(=O)C21` (stereo not drawn): the viability is 80%. With `CCOCc1nnc(NC(=O)CSc2ccc(C)cc2)s1` the figure was 94.8%; with `CCOC(=O)c1nnn(-c2nonc2-n2cccc2)c1CN1CCC(C(=O)OCC)CC1`, 70.5%.

Turning to `Cc1cc(O)cc(O)c1C(=O)Cc1cnn(-c2ccccc2)c1`, the viability was 79.8%. For the molecule `CCOc1ccc(-n2c(N)c(C(=O)NCC3CCCO3)sc2=S)cc1` (stereo not drawn), the viability is 94.8%. With `CCC(C)c1ccc(O)c(/C=N/O)c1` (stereo not drawn) the figure was 21.6% (active); with `CC1(C)Cc2cccc(OCC(N)=O)c2O1`, 102%; with `O=C(O)CSCC(=O)Nc1cccc(C(F)(F)F)c1`, 96.6%. In the case of `COc1ccc(C(=O)OCC(=O)NCC2CCCCC2)cc1S(=O)(=O)N1CCCc2ccccc21`, the viability was 72.3%.

On to `COCCNC(=O)C(c1ccc(C)o1)N(Cc1cccs1)C(=O)c1snc(C(N)=O)c1N` (stereo not drawn), for which the viability was 91.2%.

As for `CC(N=Cc1nc(-c2ccccc2)oc1O)c1ccccc1` (stereo not drawn), the viability was 94.3%. Turning to `O=C(Nc1ccc(Br)cc1)c1cccc(NC(=O)C2C3CC4OC(=O)C2C4C3)c1` (stereo not drawn), the viability is 79.9%.

In the case of `CC1(C)CCCC2=C1CC1C(=O)N(c3ccccc3)C(=O)C1C2` (stereo not drawn), the viability is 84%.

In the case of `CC(C)CCSc1ncnc2c1oc1nc3c(cc12)COC(C)(C)C3`, the viability was 68.6%. On to `O=C(CCN1CCc2ccccc2C(O)(c2ccccc2)C1)c1ccc2c(c1)OCCO2` (stereo not drawn), for which the viability is -0.08% (active). In the case of `CC(=O)N1CCN(CCN=CC2=C(O)CC(C)(C)CC2=O)CC1`, the viability is 101%. On to `O=C(Cn1cnc2c(cnn2-c2ccccc2)c1=O)NCc1ccccc1`, for which the viability is 30.8% (active). In the case of `Cc1cc(C)n(C(=O)CCNC(=O)c2ccccc2Cl)n1`, the viability was 104%. As to `CCCOc1ccccc1C1CC(=O)Nc2cc3c(cc21)OCO3` (stereo not drawn), the viability was 25.9% (active).

Consider `COc1ccc(C(=O)NN(C)c2nc(-c3ccccc3)cc(C)c2S(C)(=O)=O)cc1`, for which the viability is 85%. As to `COc1ccccc1-c1nc(C#N)c(N2CCC(C(N)=O)CC2)o1`, the viability was 95.8%. With `COc1ccccc1NC(=O)CC(NCCN(C)C)C(=O)O` (stereo not drawn) the figure was 99.1%; with `CCOc1ccccc1C(=O)NC1CC2CCCC(C1)N2Cc1ccccc1` (stereo not drawn), 72.2%; with `CC(C)=C1SC(N2CCN(c3cccc(C)c3)CC2)=NC1=O`, 96.9%. To `Cc1ccc(S(=O)(=O)NC(=O)COc2ccccc2C)cc1` belongs 97.9%. To `COC(=O)Nc1ncc(CN2CCCCC2)s1` belongs 92.5%; to `Cc1cc(Cl)c(S(=O)(=O)N(C)C)cc1OCC(N)=O`, 96%; to `Cn1c(CCN2CCCCCC2)nc2cc(NC(=O)Nc3ccccc3)ccc21`, 9.15% (active).

As to `COc1cccc(NC(=O)CN2CCN(c3nc(-c4cccc(OC)c4)cs3)CC2)c1`, the viability is 93.2%. To `OC(c1ccccc1)c1nccn1Cc1ccccc1` (stereo not drawn) belongs 94.2%; to `O=C1CSC(c2cccc(F)c2)N1c1ccc(O)cc1` (stereo not drawn), 101%. As to `CCC(O)CNc1nc(-n2nc(C)cc2C)nc2sc3c(c12)CC(C)(C)OC3` (stereo not drawn), the viability is 44.6%. With `Cn1c(Cn2nnc3ccccc32)nnc1SCC(=O)c1ccccc1F` the figure was 79.3%; with `O=C(CN1CCN(C(=O)c2ccco2)CC1)Nc1ccc(Cl)c(C(F)(F)F)c1`, 19.9% (active); with `CC(C)c1ccc(OCC(O)Cn2cnc3ccccc32)cc1` (stereo not drawn), 82.6%.

As for `CCS(=O)(=O)Nc1ccc(C2=NN(S(=O)(=O)c3ccc(F)cc3)C(c3ccco3)C2)cc1` (stereo not drawn), the viability is 81.9%.

As to `CCN1CCCC1Cn1cnc2c([nH]c3cc(OC)ccc32)c1=O` (stereo not drawn), the viability was 79.9%. With `COC(=O)CSC1=C(C#N)C(c2ccccc2OC)C(C(=O)OC)C(=O)N1` (stereo not drawn) the figure was 94.8%; with `COc1ccccc1-c1c(C)nn2c(C)c(C(C)=O)cnc12`, 89.8%. Regarding `CCOc1ccc2[nH]c(=O)c(CN(Cc3nnnn3CCc3ccccc3)CC3CCCO3)cc2c1` (stereo not drawn), the viability is 85.5%. With `CCOC(=O)N1CCN(C(=O)CN(C2CCCCC2)S(C)(=O)=O)CC1` the figure was 84.9%; with `COc1ccc(S(=O)(=O)Nc2ccc3oc(C)c(C(C)=O)c3c2)cc1`, 18.7% (active); with `Cc1ccc(S(=O)(=O)N2CC(=O)Nc3ccccc32)cc1C`, 102%. To `Cc1ccc(F)c(NC(=O)CCc2ccccc2)c1` belongs 97.8%; to `COc1ccccc1NC(=O)C1CCCN(c2cc(C)nc3ncnn23)C1` (stereo not drawn), 85.4%. As for `O=C(Nc1ccccc1N1CCN(C(=O)c2ccccc2)CC1)c1ccc2c(c1)OCO2`, the viability was 81.8%. With `O=[N+]([O-])c1ccc(Oc2ccc(F)cc2Br)c2ccncc12` the figure was 17.6% (active); with `COc1ccc(-c2nnc(SCC(=O)c3ccco3)n2-c2ccccc2)cc1`, 91.9%; with `CCN(CC)CCNC(=O)CCCCCn1c(=O)[nH]c2cc(C(=O)OC)ccc2c1=O`, 102%.

Consider `CCCCOC(=O)Cn1c(=O)n(CC(=O)OCCCC)c2cc(C)ccc21`, for which the viability is 99.5%.

Turning to `Cn1nc(-c2ccccc2)c(-c2nc(-c3ccc(Cl)cc3)no2)c1Cl`, the viability was 34.3% (active). With `Cc1cc(C(F)F)n2nc(C(=O)Nc3ccc(S(=O)(=O)NC45CC6CC(CC(C6)C4)C5)cc3)nc2n1` the figure was 115%; with `COc1cc(OC)c(NC(=O)c2ccc(Br)o2)cc1Cl`, 58.5%; with `Cc1ccc(Cn2ccc(NC(=O)c3cc(C(C)C)on3)n2)cc1`, 95%. Take `CC(C)NS(=O)(=O)c1ccc(NC(=O)C2CCCCC2)cc1`: the viability was 109%. With `COc1ccc(C(=O)NC(=O)CSc2nnc(-c3ccco3)n2-c2ccccc2)cc1` the figure was 95.2%; with `N/C(=N\OC(=O)Nc1ccc(Cl)c(Cl)c1)c1ncc(C(F)(F)F)cc1Cl`, 19.4% (active).

Turning to `C=C(C)Cn1c(SCC(=O)NCc2ccco2)nc2sc3c(c2c1=O)CCC3`, the viability was 49.4%.

As for `Cn1c(SCC(=O)N2CCCc3ccccc32)nc2ccccc2c1=O`, the viability is 62.9%.

Regarding `COc1ccc(C)c(Cn2c(-c3nonc3N)nc3ccccc32)c1`, the viability is 21% (active).

For the molecule `CC1Cc2ccccc2N1C(=O)CSc1nnc(-c2ccc(S(=O)(=O)N3CCCCC3)cc2)o1` (stereo not drawn), the viability is 29.4% (active). To `Cc1nnc(SC(C)C(=O)Nc2ccc(S(=O)(=O)NC3CCCCC3)cc2)s1` (stereo not drawn) belongs 90.2%; to `O=C(c1ccc2c(c1)OCO2)N1CCOCC1`, 96.2%; to `CCc1ccc(NC(=O)CN2C(=O)CSC2=O)cc1`, 93%. With `C/C(=N\NC(=O)c1nc(C)cc(C)n1)c1ccccc1`, the viability was 99.7%. To `COc1ccc(C2C(C#N)=C(/N=C/N3CCOCC3)OC3=C2C(=O)CC(C)(C)C3)cc1OC` (stereo not drawn) belongs 96.7%; to `CC(C)Cn1cnc2c1c(=O)n(CC(O)c1ccccc1)c(=O)n2CC(C)C` (stereo not drawn), 28% (active); to `Cc1cccc(NC(=O)CN2C(=O)CNC2=O)c1`, 91.7%.

Take `O=C1C2N=NN(CC(=O)N3N=C(c4cccc5ccccc45)CC3c3ccccc3)C2C(=O)N1c1ccccc1` (stereo not drawn): the viability was 70.5%.

As for `CCOn1c(SC(C)C)nc2ccccc2c1=O`, the viability was 103%. With `CCCCNC(=O)C1(c2ccc(OC)cc2)CCOCC1`, the viability is 93.8%. To `Cc1ccc(-n2c(SCC(=O)NCc3ccc4c(c3)OCO4)nnc2-c2cccnc2)c(C)c1` belongs 35.1% (active); to `COc1ccc(S(=O)(=O)N2CCC(C(=O)N3CCc4ccccc4C3)CC2)cc1OC`, 88.7%; to `COc1ccc(N2CCN(Cc3cc(=O)oc4ccc5ccccc5c34)CC2)cc1`, 71.9%. Turning to `Cc1ccc(NS(=O)(=O)c2c(C)[nH]c(=O)[nH]c2=O)cc1C`, the viability is 112%. As for `CCOC(=O)NCc1ccc2c(c1)OCO2`, the viability was 113%. In the case of `Cc1cc(C)cc(N(CC(=O)N2CC=C(c3ccccc3)CC2)S(=O)(=O)c2c(C)noc2C)c1`, the viability is 22.6% (active). With `CN(C)CCNC(CC(=O)Nc1ccc(Cl)c(Cl)c1)C(=O)O` (stereo not drawn) the figure was 99.7%; with `CC(=O)c1cccc(NC(=O)Nc2ccc(C)cc2)c1`, 95.3%; with `O=C(CN1CCN(c2ncc(C(F)(F)F)cc2Cl)CC1)Nc1ccc2c(c1)OCO2`, 105%. With `CCOc1cccc(-c2nnc3sc(COc4ccc(OC)cc4)nn23)c1` the figure was 51.3%; with `CCc1cccc(C)c1N(C(=O)Cn1c(CO)nc2ccccc21)C(C)COC` (stereo not drawn), 71%. To `O=C(/C=C/c1ccc(Cl)cc1Cl)c1cccnc1` belongs 0.85% (active).

`CCN(CC)C(=O)CC1(c2ccccc2OC)CCOC(C(C)C)C1` (stereo not drawn): the viability is 86.8%.

On to `CN(C)c1nc(N)nc(CSc2ccccn2)n1`, for which the viability was 91%.
